# Shn3 inh set2: reduction of Shn3 3'UTR firefly luciferase signal, primary screen, Schnurri-3 inhibitor project, cell-based, Clone20 osteoblasts, set 2. Clone20 osteoblast Shn3 3'UTR firefly luciferase, 24 h. inhibition, % at 12.5 µM. actives 0.52% (n = 360,000). AID 588674, 2011;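 active = mean inhibition of at least 75% with every replicate also reaching 75%; inconclusive = mean inhibition at least 75% but some replicate below; inactive = mean inhibition below 75%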;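 also: 0% = median of neutral control wells and 100% = pilot-screen positive control compound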
# MITF TRPM1 inh: inhibitors of MITF-dependent TRPM1 promoter reporter, primary screen, cell-based, SK-MEL-5, single point, luciferase. inhibition, % at 12.5 µM. SK-MEL-5 TRPM1 promoter luciferase, 24 h. actives 0.83% (n = 330,000);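 active = mean inhibition across replicates of 60% or more, whatever share of single replicates reaches that level; inconclusive = some that reach 60%, reason not given; inactive = mean inhibition across replicates below 60%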
# HIF-2a block: HIF-2a reporter inhibitors, primary screen, luminescence, 786-0 RCC cells; AID 624352, 2012; actives 0.72% (n = 360,000); 786-0 RCC cells HIF-2a reporter, luciferase luminescence, overnight; inhibition, % at 18.8 µM;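 active = inhibition of the luminescence signal of 40% or more relative to plate controls, in a single-dose primary screen at 18.75 µM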
# LMP1 NFkB inh: EBV LMP1-driven NF-kappaB luciferase reporter inhibitors, primary screen, cell-based, luminescence, single point | actives 0.69% (n = 350,000) | LMP1-induced NF-kappaB luciferase reporter cells | inhibition, % at 12.5 µM; in the data active = inhibition above about 41%; inconclusive = no clear call, values can overlap the other calls;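 also: 0% = neutral control wells and 100% = reference inhibitor control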
# Peg3 promoter: Peg3 promoter-driven luciferase inhibitors, primary screen, cell-based, HeLa, luciferase luminescence | actives 1.7% (n = 360,000) | HeLa PEG-Prom luciferase reporter, overnight | inhibition, % at 20 µM;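 active = inhibition of at least 50% at 20 µM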
# PAX8 reporter: inhibitors of PAX8-driven TPO luciferase reporter, primary screen, RMG-I cells, single concentration. AID 652154, 2013. actives 1.2% (n = 360,000). inhibition, % at 12.6 µM. SteadyGlo, 24 h;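 active = mean replicate inhibition at least 60% with every replicate also reaching 60%; inconclusive = only one of the two criteria is met; inactive = mean below 60% and not all replicates reaching 60%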;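 also: luciferase light reporting Pax8 driven TPO promoter activity; plate controls were median of neutral control wells for no effect and mitoxantrone controls for full effect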
# * hit, by the source's call; ? = inconclusive; nt = no result shown. This is a sample that favours compounds with a hit; in the whole collection about 2.8% have one here.
SMILES,Shn3 inh set2,MITF TRPM1 inh,HIF-2a block,LMP1 NFkB inh,Peg3 promoter,PAX8 reporter
CN(C)c1ccc(/C=N/Nc2cccc(C(=O)O)c2)cc1,92*,84*,25,61*,-162,-22
C[C@@H]1CCCCO[C@@H](CN(C)C(=O)Nc2cccc3ccccc23)[C@H](C)CN([C@H](C)CO)C(=O)c2cc(NC(=O)Nc3ccc(F)cc3)ccc2O1,nt,nt,nt,nt,nt,-55
COc1ccc(CN(C)c2ccc(S(=O)(=O)N3CCN(C)CC3)cc2[N+](=O)[O-])cc1OC,88*,13,12,24,15,36
CC(=O)Nc1cccc(NC(=O)c2cc(-c3cccnc3)nc3ccc(Br)cc23)c1,24,8,-73,-10,61*,nt
COc1ccc(Nc2ncnc3sccc23)cc1OC,-1,-50,-53,nt,-33,-16
COc1cccc(C(=O)O/N=C(\N)c2ccccn2)c1OC,18,27,-90,52*,48,3
Cn1cnc(S(=O)(=O)N2C[C@H](O)COC[C@@H]3O[C@H](CC(=O)NCc4ccc(F)cc4)CC[C@H]32)c1,nt,nt,nt,nt,nt,2
Cc1nc(N2CCN(c3ccccn3)CC2)c2c(C)c(C(=O)N3CCN(c4ccc(F)cc4)CC3)sc2n1,7,-4,20,14,58*,0
N#C[C@@H]1[C@H](c2ccc(-c3ccccc3F)cc2)[C@@H](CO)N1C(=O)Cc1ccccc1,nt,nt,nt,nt,nt,103*
CCNC(=O)CC1C(=O)N(CC)C(=S)N1NC(=O)c1cccnc1 (centres undefined),3,-6,4,74*,38,-11
C[C@@H]1CN([C@H](C)CO)C(=O)c2cc(NC(=O)c3ccncc3)ccc2O[C@@H](C)CCCCO[C@@H]1CN(C)Cc1ccc2c(c1)OCO2,nt,nt,nt,nt,nt,-6
O=C(O)c1ccc(N/N=C/c2c(F)cccc2Cl)cc1,15,56,22,14,35,82*
NC(Cc1cnc[nH]1)c1csc(Nc2ccc(C(F)(F)F)cn2)n1 (centres undefined),-11,nt,11,nt,7,15
COc1ccc(OCC(O)CNCCOc2ccccc2OC)c(C(C)(C)C)c1 (centres undefined),84,-3,26,4,63*,26
C[C@H]1CN([C@@H](C)CO)C(=O)c2cc(-c3ccc(C#N)cc3)cnc2O[C@@H]1CN(C)CC1CCOCC1,nt,nt,nt,nt,nt,-3
Cc1cc(C(=O)COC(=O)c2ccc3c(c2)OCO3)c(C)n1Cc1cccs1,-4,-18,-196,-16,-291,nt
O=C(NNC(=O)c1cccc2ccccc12)c1cccc(F)c1,-1,-5,-34,2,-36,87*
COc1ccc(N(C)S(=O)(=O)c2cccc(C(=O)NC3CCCCC3C)c2)cc1 (centres undefined),-6,12,17,4,102*,10
COc1ccc([Si](C)(C)[C@H]2[C@H](CCO)O[C@@]3(C(=O)N(Cc4ccccc4)c4ccc(N5CCCCC5=O)cc43)[C@@H]2C)cc1,nt,nt,nt,nt,nt,26
COc1nc(Cl)cn(-c2ccc(C)cc2)c1=O,-24,0,4,6,-6,-12
COc1ccc(CNCC(O)COc2cccc3c2OC(C)(C)C3)cc1 (centres undefined),91*,1,5,6,13,-10
COc1cccc(CNCCc2c[nH]c3ccccc23)c1OCc1ccccc1,?,94*,-8,-5,105*,-5
Cc1ccc(-c2ccc([C@H]3[C@@H](CO)N4CCCCN(C(=O)Nc5cccc(F)c5)C[C@H]34)cc2)cc1,nt,nt,nt,nt,nt,108*
C[C@H](CO)N1C[C@H](C)[C@H](CN(C)C(=O)Cc2ccccc2)Oc2cc(-c3cncnc3)ccc2S1(=O)=O,nt,nt,nt,nt,nt,-21
COc1ccc(CN=C(Nc2ccccc2)SC2CC(=O)NC2=O)cc1 (centres undefined),-3,-9,-8,-4,11,5
